We go through 69 compounds from PubChem BioAssay AID488969 (Vanderbilt High Throughput Screening Facility, 2010).

Whole data set: some 110,000 compounds, median “z-score” near -0.1, cut for the highest 2% near 2. The entries come from a sample that favours the highest values as a whole. The source made the active and inactive calls.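 The calls were made as follows: active = z-score in the third read window above 3 or below -3; inactive = the rest.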

For the assay, the target named is Metabotropic glutamate receptor 8 (Rattus norvegicus) (UniProt P70579). Put plainly: mGluR8 Gi/Go-coupled signaling modulation – cell-based, rat, thallium flux, HTS, primary screen (AID 488969). The settings on record: HEK293 rat mGluR8, GIRK (G protein-gated inwardly rectifying potassium channel) thallium flux, FluoZin2; at 10 µM; stronger effect = higher value; submaximal glutamate (EC20) added with thallium.
Chain of Metabotropic glutamate receptor 8 (Rattus norvegicus) (P70579 whole entry, looked up): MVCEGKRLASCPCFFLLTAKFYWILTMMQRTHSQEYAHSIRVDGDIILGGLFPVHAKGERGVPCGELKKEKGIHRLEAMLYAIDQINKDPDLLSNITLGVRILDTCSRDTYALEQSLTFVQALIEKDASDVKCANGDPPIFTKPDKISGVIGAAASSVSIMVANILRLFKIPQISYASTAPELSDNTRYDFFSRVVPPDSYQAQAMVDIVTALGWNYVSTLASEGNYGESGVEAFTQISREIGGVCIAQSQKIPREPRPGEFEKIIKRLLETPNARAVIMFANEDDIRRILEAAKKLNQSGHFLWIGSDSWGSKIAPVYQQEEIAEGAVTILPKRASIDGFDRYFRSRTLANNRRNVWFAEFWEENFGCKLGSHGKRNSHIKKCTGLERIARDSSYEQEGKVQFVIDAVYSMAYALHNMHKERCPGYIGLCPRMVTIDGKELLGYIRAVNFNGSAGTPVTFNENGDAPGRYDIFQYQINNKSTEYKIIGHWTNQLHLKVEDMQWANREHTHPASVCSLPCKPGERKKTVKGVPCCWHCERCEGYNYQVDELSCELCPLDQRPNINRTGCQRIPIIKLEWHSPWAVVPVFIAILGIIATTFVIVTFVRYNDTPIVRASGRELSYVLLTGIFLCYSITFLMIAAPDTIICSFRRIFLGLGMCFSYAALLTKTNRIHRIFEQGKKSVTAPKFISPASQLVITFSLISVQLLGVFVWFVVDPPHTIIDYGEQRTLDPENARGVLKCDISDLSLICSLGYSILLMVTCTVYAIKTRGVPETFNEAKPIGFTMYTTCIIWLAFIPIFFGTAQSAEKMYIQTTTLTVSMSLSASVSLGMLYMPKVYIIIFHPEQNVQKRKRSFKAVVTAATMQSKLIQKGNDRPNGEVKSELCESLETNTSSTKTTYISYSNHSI
As to `Cc1ccc(F)cc1NC(=O)Cc1nn(C)c(=O)c2ccccc12`, the z-score was -0.0938.
`CCN(CC)S(=O)(=O)c1cccc(-c2n[nH]c(=S)n2/N=C/c2ccc(C(=O)OC)cc2)c1`: the z-score was 3.19 (active).
Next, `Brc1ccc2[nH]c3c(N4CCc5ccccc5C4)ncnc3c2c1`: -0.00372; `N#Cc1c2n(c(=O)[nH]c1=O)CCCCC2`: -0.0381; `CC(NC(=O)NC1CCCCC1)C(c1cccs1)N1CCN(Cc2ccccc2)CC1` (centres undefined): -1.18.
Take `CS(=O)(=O)N1CCC(C(=O)NCc2ccco2)CC1`: the z-score was 0.432.
`Cc1ccc(Nc2nc(C)c(CCC(C)C)c(=O)[nH]2)cc1` had a z-score of 0.22.
Compound `O=C(N/N=C/c1ccc(OC(=O)c2ccccc2)cc1)c1ccc(CN2CCOCC2)cc1` had a z-score of 0.54.
For the compound `O=C(NCCO)c1scc2c1OCCO2`, the z-score amounted to 0.107.
Compound `COc1cccc(NC(=O)CN(c2cccc(F)c2)S(C)(=O)=O)c1` had a z-score of -0.058.
In turn, `COc1ccc2[nH]c(C)c(C(=O)CN3CCOCC3)c2c1` returned a z-score of 0.0884.
Consider `Cc1ccc(C2C(C#N)=C(N)Oc3n[nH]c(-c4ccccc4)c32)o1` (centres undefined), for which the z-score is -0.499.
The same measure for `CN(C)S(=O)(=O)c1cccc(NC(=S)Nc2ccc(Cl)cc2Cl)c1`: 7.58 (active); for `COc1cc2c(cc1NCc1ccccn1)oc1ccccc12`: -0.0883; for `CCCCOc1ccc(NC(=O)C2CC=CCC2C(=O)O)cc1` (centres undefined): -0.0643.
For `CCCc1cc(C(N)=S)ccn1`, the z-score turned out to be 2.24.
On to `O=C(Nc1cccc(O)c1)c1cc2nc(-c3ccccc3)cc(-c3ccccc3)n2n1`, for which the z-score is -0.00871.
Next, `C=CCOC(=O)Nc1c(C(=O)OC)[nH]c2ccc(Cl)cc12`: -0.103.
Compound `CSC1=NSC2=NC(=O)/C(=C/c3coc4ccc(O)cc4c3=O)C(=N)N12` gave a z-score of -0.47.
The same measure for `COc1ccccc1NC(=O)CSc1nnc(-c2ccccn2)n1Cc1ccco1`: -1.55.
Next, `CC(C)c1ccc(Oc2cccc(C(=O)/C(C#N)=C/N(C)C)c2)cc1`: -0.286.
In turn, `COC(=O)C(C)Sc1nnc(Cc2cc(=O)[nH]c(=O)[nH]2)n1-c1ccc(OC)cc1` (centres undefined) gave a z-score of 0.194.
The same measure for `CNS(=O)(=O)c1ccc(NC(=O)c2nc3nc(C)cc(C(F)F)n3n2)cc1`: -0.548; for `CCCn1cc(SCC(=O)NCC2CCCO2)c2ccccc21` (centres undefined): 0.0527.
Next, `CCOc1ccc(C2NC(=O)c3n[nH]c(C)c32)cc1` (centres undefined): 0.931; `FC(F)(F)c1cnc(NNC(=S)Nc2ccccc2Cl)c(Cl)c1`: 5.28 (active); `CCC(CC)c1nnc(NC(=O)c2cc(-c3ccccc3)nc3ccccc23)s1`: -0.847.
The same measure for `Cc1cc(-c2n[nH]c(=S)n2/N=C/c2ccc(C)s2)n[nH]1`: -0.0648.
Turning to `S=c1[nH]ccn1-c1cccc(Cl)c1`, the z-score came to 2.29.
Next, `CCN1C(=O)/C(=C2/Sc3ccc(OC)cc3N2C)SC1=Nc1ccc(C(C)=O)cc1`: -0.0997.
Next, `COc1ccccc1/C=C1\NC(=S)N(CC2CCCO2)C1=O` (centres undefined): 0.246; `CC(C)N(CCNC(=O)C1CCN(S(=O)(=O)N2CCOCC2)CC1)Cc1ccccc1`: 0.267.
The same measure for `CCCOC(=O)c1ccc(NC(=O)Oc2ccccc2)cc1`: 0.454.
In the case of `CC1=C(C)C(c2ccccc2)NC(=S)N1` (centres undefined), the z-score is 3.39 (active).
Next, `Cn1c(=O)oc2cc(S(=O)(=O)NC3CCCc4ccccc43)ccc21` (centres undefined): 0.254.
The same measure for `CC(C)(C)c1ccc2c(c1)C(=O)c1ccccc1C2=O`: -0.283.
`O=C(CN1CCCCCCC1)N/N=C/c1ccc(F)cc1F` had a z-score of -0.63.
Next, `O=C(Cc1cccs1)N(Cc1ccco1)C1(C(=O)NC2CCCCC2)CCCCC1`: 1.89.
The same measure for `O=C(O)C1C2C=CC(C3CC23)C1C(=O)NCCc1ccccc1` (centres undefined): 0.335; for `CCOc1ccc(C(F)(F)F)cc1NC(=O)c1ccc(OC)c([N+](=O)[O-])c1`: 0.372; for `CCC1CCCCN1C(=O)CSc1nnc(-c2ccc(Cl)cc2)o1` (centres undefined): -0.41.
In turn, `Cc1ccc(S(=O)(=O)Nc2cc(C(F)(F)F)ccc2N2CCOCC2)cc1` had a z-score of 0.266.
The same measure for `COc1cc(OC)cc(C(=O)NC(=S)N2CCN(c3ccc(C(F)(F)F)cc3[N+](=O)[O-])CC2)c1`: 4.05 (active); for `CCOC(=O)C(C)n1cnc2c1c(=O)[nH]c(=O)n2C` (centres undefined): -0.374; for `Cc1oc(-c2ccccc2Cl)nc1CSCC(=O)NC1CCCC1`: -0.0255.
`O=Cc1ccc(OC(=O)c2cc(Cl)nc3ccccc23)cc1` returned a z-score of -0.764.
`O=C(N/N=C(/CC(=O)c1cccs1)C(F)(F)F)c1ccc(O)cc1` registered a z-score of -0.828.
The same measure for `O=C(O)CN=C(NS(=O)(=O)c1ccccc1)c1ccccc1`: 4.61 (active); for `O=C(c1cnccn1)N(c1ccccc1)C1(C(=O)NC2CCCC2)CCCCC1`: 0.00523; for `O=C(NC(=S)N1CCCc2ccccc21)c1ccccc1`: 4.54 (active).
`CCN(CC)c1ccc2cc(-c3nnc(-c4ccccc4)o3)c(=O)oc2c1` yielded a z-score of 2.42.
Next, `S=c1[nH]nc(-c2ccccn2)n1/N=C/c1cccs1`: -0.126; `O=C(NC(=S)Nc1ccc(N2CCOCC2)cc1)c1ccc(Cl)cc1`: 0.272.
In turn, `c1ccc(C(c2ccccc2)N2CCN(c3nc4ccccc4n4cnnc34)CC2)cc1` returned a z-score of -0.222.
In turn, `COC(=O)CSC1=C(C#N)C(=O)NC(c2ccccc2)S1` (centres undefined) had a z-score of -0.603.
Next, `Oc1c(C=NCc2ccncc2)sc2ccccc12`: 2.11.
Next, `CC1CCCCC1n1c(=S)[nH]c2ccccc2c1=O` (centres undefined): 16.2 (active); `CC(C)(C)c1ccccc1OCCCCN1CCCC1`: 2.06.
In turn, `CC1Cc2ccccc2N1C(=O)CSc1nnc(CNc2ccccc2)o1` (centres undefined) showed a z-score of -0.151.
Next, `CCCCNC(=S)N/N=C/c1ccc(C)s1`: 1.81; `O=C(Nc1ccc([N+](=O)[O-])cn1)c1cc(-c2cccc(Br)c2)nc2ccccc12`: 0.61.
`CCc1ccc(C(=O)NC(=S)Nc2ccc3c(c2)OCCO3)cc1` displayed a z-score of 0.946.
The same measure for `OC1(c2ccc(OC(F)F)cc2)CSC(=Nc2cccnc2)N1C1CC1` (centres undefined): -0.02; for `O=C(Cc1ccccc1)N/N=C/c1ccc(OCC(=O)Nc2ccccc2)cc1`: -0.147; for `Cc1ccc(CC(=O)N2CCN(c3cccc(C(F)(F)F)c3)CC2)cc1`: 6.97 (active).
Next, `CCn1c(-c2cccc(Br)c2)n[nH]c1=S`: 2.35; `CCc1nnc(NS(=O)(=O)c2ccc(NC(=S)NC(=O)c3ccc(F)cc3)cc2)s1`: 0.102.
`CCOCCCNC(=O)/C(C#N)=C/c1ccc(-c2ccc(S(=O)(=O)N3CCOCC3)cc2)o1` yielded a z-score of 2.32.
Next, `CCc1ccccc1N(CC(=O)O)S(C)(=O)=O`: 0.424.
